Compound activity (PubChem)
A selection: hits, their analogues and other compounds. The true share with any hit is near 11%.
AMA1-RON2 inh – AMA1-RON2 (P. falciparum) interaction inhibition. AlphaScreen AMA1-biotinylated RON2 peptide binding. Potency, µM (series often up to 58.2 µM), for inactives: top-dose activity change, negative = inhibition, usual class: inhibitors. actives 0.2% (n = 360,000). AID 720542;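 also: 0% = vehicle wells and -100% = peptide control; nearly all actives have a fitted effect of over 45% in size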
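AMA1 (3D7) with his tag at 25 nM final met compounds first, then biotinylated RON2 peptide at 25 nM; detection used donor plus acceptor beads, 10 µg/mL apiece, read by AlphaScreen after 30 min at room temperature.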
Sm TGR block – inhibitors of Schistosoma mansoni thioredoxin glutathione reductase | Q962Y6 | purified TGR, DTNB reduction, TNB absorbance 405 nm | Potency, µM (series often up to 114 µM), without a hit: at the top dose activity change, negative = inhibition, most hits filed as inhibitors | actives 3% (n = 360,000) | AID 485364; also: % is scaled to controls: 0 for no effect and ±100 for the full control effect; nearly all actives have a fitted effect of over 60% in size
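TGR 20 nM + NADPH 100 uM (dispensed conc.), cpd preinc 15 min RT; start with NADPH (500 uM addition) then DTNB (15 mM addition). Kinetic TNB absorbance, 405 nm filter. Four-parameter Hill fit across titration.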
NS1 function inh – inhibitors of influenza NS1 protein function. Potency, µM (highest dose often 46.1 µM), for the others: top-dose activity, positive = more growth. actives 0.4% (n = 270,000); calls by dose curve; also: actives are rising curves; nearly all actives have a fitted effect of over 50% in size
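In this qHTS, NS1 from influenza A is expressed in budding yeast, where it slows growth. Cells are switched from glucose to 2% galactose medium (pH 6.0, -URA), treated with compound, and growth recovery is read at OD600.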
Pf growth 96h – P. falciparum growth inhibition at 96 hours. P. falciparum luciferase reporter growth, 96 h. Potency, µM (top dose mostly 28.7 µM), for the others: at the top dose activity change, negative = inhibition, hits mostly inhibitors. actives 6.9% (n = 320,000). AID 504834; also: % is scaled to controls: 0 for no effect and ±100 for the full control effect
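Cell-based qHTS: luciferase-tagged P. falciparum in erythrocytes (2% hematocrit, 0.05% parasitemia final) incubated with compounds for 96 hours, 37 C, 5% CO2; luciferase detection reagent then added and luminescence measured.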
Pf growth 48h – inhibits P. falciparum growth in the first generation, 48 h. P. falciparum luciferase growth in erythrocytes, 48 h. Potency, µM (doses to about 28.7 µM), without a hit: at the top dose activity change, negative = inhibition, most hits filed as inhibitors. actives 5.9% (n = 310,000); also: % is scaled to controls: 0 for no effect and ±100 for the full control effect
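Luminescence readout; reporter = integrated firefly luciferase in P. falciparum. RBC culture at 2% hematocrit, 0.1% parasitemia final, 37 C/5% CO2; decreased signal taken as growth inhibition.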
Numbers without * were called inactive; ? = inconclusive; nt = no result given; [ ] = dose if it differs, or a comment. Unless noted, calls follow the shape of the dose curve; as a rule, active = well fitted curve in the direction sought with a large enough effect; inconclusive = small, poorly fitted or top-dose-only effect, or another doubt; inactive = no such curve, though single readings can be large; an effect the other way counts as inactive or inconclusive. Potency is read from the fitted curve at half-maximal effect.

SMILES | AMA1-RON2 inh | Sm TGR block | NS1 function inh | Pf growth 96h | Pf growth 48h
COc1ccc(C2CC(c3ccc(Br)cc3)=NN2C(=O)CSC2=NCCS2)cc1 (stereo unspecified) | -17.1% | -28.4% | ? | 4.65µM* | ?
Cc1ccc(CNC(=O)CN2CCN(Cc3ccc(F)cc3Cl)C2=O)cc1 | nt | 2.6% | nt | nt | nt
Cc1cc(N2CCC(C(N)=O)CC2)nc(-c2ccccc2)n1 | 5.0% | -0.1% | 5.4% | 0.738µM* | nt
COc1ccc(C2NN=C(c3ccc(C)cc3)S2)cc1OC (stereo unspecified) | -1.7% | -11.2% | nt | 1.85µM* | 351.1%
CC(=O)Nc1c(C)cc(OCC(=O)O)cc1C | 2.1% | 1.2% | 2.8% | 26.4% | 5.9%
CCCCCn1c(SCC#N)nc2cc(C(=O)NCC3CCCO3)ccc2c1=O (stereo unspecified) | 4.2% | 6.0% | -1.4% | 4.65µM* | 7.4%
CC(C)C(NS(=O)(=O)c1ccccc1)C(=O)N1CCN(C(=O)c2ccco2)CC1 (stereo unspecified) | -5.1% | -25.9% | -5.6% | -2.6% | -1.8%
COc1cccc(CN2CCN(Cc3[nH]c4ccccc4c3C)CC2CCO)c1 (stereo unspecified) | -7.4% | -4.9%[57.1 µM] | ? | 3.4% | -63.2%
CCN(CC)C(=O)c1sc(NC(=O)C(C)Sc2nc(-c3ccccc3)cc(C(F)(F)F)n2)c(C(=O)OC)c1C (stereo unspecified) | nt | 9.4% | nt | nt | nt
C[C@@H]1COC(=O)[C@@H](Cc2ccc(F)cc2)C/C=C\C[C@@H](CC(=O)NCCO)C(=O)N1 | 2.6% | nt | nt | nt | nt
CCOc1cc(-c2noc(CCC(=O)NCCc3ccccc3)n2)ccc1OC | 14.2% | 5.8% | -26.7% | 2.62µM* | 0.0%
O=C(Nc1ccc(N2CCCC2)cc1)c1cccc(-c2cc3ccccc3oc2=O)c1 | -14.3%[11.6 µM] | -15.0% | ? | 0.415µM* | 8.9%
CCN1C(=O)CC2CCCC1C2 (stereo unspecified) | 4.8% | nt | nt | nt | nt
Cc1cc(C(=O)NNC(=O)/C=C/c2ccco2)c(C)o1 | -2.3% | 2.82µM* | nt | 28.2% | ?
Cc1ncc(CO)c2c1Oc1nc(-c3ccccc3F)nc(SCC(=O)N(C)c3ccccc3)c1C2 | -10.9% | -28.3% | ? | -16.5% | -14.7%
COc1ccc(S(=O)(=O)Nc2ccc3c(c2)C(=O)N([C@H](C)CO)C[C@H](C)[C@@H](CN(C)C(=O)Nc2c(C)noc2C)OCCCC[C@H](C)O3)cc1 | -0.7% | nt | nt | nt | nt
CC(C)CC1Nc2ncnc(N3CCN(c4ccccc4)CC3)c2N(Cc2ccc(Cl)cc2)C1=O (stereo unspecified) | -2.0% | ? | nt | 9.28µM* | 9.28µM*
COc1ccc(NC(C)=O)cc1S(=O)(=O)N1CCn2cccc2C1C (stereo unspecified) | 18.0% | 25.1µM* | nt | -0.7% | ?
Cc1nc(N2CCN(C)CC2)c2sc(=S)n(-c3ccccc3)c2n1 | -1.4% | -0.2% | -5.3% | -28.2% | 2.5%
COCCNc1cc(C)nc2cc(-c3ccc(C)cc3)nn12 | 4.9% | 6.3% | 1.5% | 4.5% | 23.9%
N#C/C(=C/c1ccccc1[N+](=O)[O-])C(=O)NCc1ccco1 | -5.1% | -34.2% | 11.3% | ? | -0.6%
Cc1nn(Cc2ccccc2)c(C)c1NC(=O)c1cc2nc(-c3ccco3)cc(C(F)(F)F)n2n1 | 7.8% | ? | -30.2% | -10.4%[5.75 µM] | 11.7µM*
CC(=O)CCc1oc2c([N+](=O)[O-])cccc2c1-c1ccc(C)o1 | -24.0% | 11.2µM* | -12.7% | 30.6% | -7.7%
COc1ccc(C(Nc2cc(C)ccn2)c2ccc3ccc(C)nc3c2O)cc1 (stereo unspecified) | 48.2% | 0.398µM* | 22.5% | -11.2% | ?
O=C(CN1CCN(S(=O)(=O)c2cccc(Cl)c2)CC1)NCC1(N2CCOCC2)CCCCC1 | 8.1% | -15.0% | nt | ? | 10.4µM*
SMILES | AMA1-RON2 inh | Sm TGR block | NS1 function inh | Pf growth 96h | Pf growth 48h
COc1ccc(CNC(=O)CC2Sc3ccccc3NC2=O)cc1 (stereo unspecified) | 3.6% | 1.7% | 1.2% | 26.2% | -2.2%
CC(C)Oc1cc(F)ccc1-c1cc(C(=O)NCc2cccs2)[nH]n1 | 27.0% | nt | nt | nt | nt
Cc1sc2nc(CN3CCCC3)nc(N3CCN(S(=O)(=O)c4cccs4)CC3)c2c1C | 29.7% | 4.0% | 9.6% | ? | ?
CCOc1ccc(NC(=O)C2=NN(c3ccccc3)C(=O)CC2)cc1S(=O)(=O)N1CCCCC1 | -7.6% | 5.6% | nt | ? | 11.7µM*
CCCCNC(=S)N1CCN(C(c2ccccc2)c2ccccc2)CC1 | -1.0% | -1.5% | nt | 16.6% | 10.4µM*
Cc1n[nH]c(C)c1CCN(C)Cc1cn(C)nc1-c1ccc2c(c1)OCCO2 | -0.9% | ? | 5.4% | 1.31µM* | 28.4%
Cc1cnc(NC(=O)Nc2ccc(OCc3ccccc3)cc2)c(Br)c1 | -5.0% | -2.9% | 1.1% | 2.2% | 22.6%
CCOc1ccc(CCNC(=O)CS(=O)Cc2nc(-c3ccccc3C)oc2C)cc1OCC (stereo unspecified) | -7.8% | 35.5µM* | -12.7% | ? | -10.8%
COc1ccc(C(NC(=O)c2cc(OC)ccc2OC)c2ccccc2)cc1 (stereo unspecified) | -0.6% | -10.1% | -13.2% | ? | ?
O=C(C1=C[C@@H]2[C@H]3C(=O)N(c4cccc(Cl)c4)C(=O)[C@H]3[C@@H](C(=O)c3ccc(Cl)cc3)N2C=C1)c1ccccc1 | 9.0% | 22.4µM* | 15.0% | -22.5% | 3.7%
CCOC(=O)CSCC(=O)Nc1c(C(=O)C2CC2)oc2ccccc12 | 19.1% | 0.0% | -4.4% | 5.86µM* | -11.3%
COc1c(S(=O)(=O)NCCCN2CCOCC2)ccc(Cl)c1Cl | -8.5% | 0.3% | 2.5% | 98.1% | 19.2%
C[C@@H]1C[C@H]2[C@@H]3C[C@H](F)C4=CC(=O)C=C[C@]4(C)[C@@]3(F)[C@@H](O)C[C@]2(C)[C@@]1(O)C(=O)COC(=O)C(C)(C)C | -13.5% | 5.5% | -0.2% | 0.0% | ?
COCCN(C(=O)COC(=O)Cc1ccc(Cl)cc1)c1c(N)n(Cc2ccccc2)c(=O)[nH]c1=O | 1.0% | nt | nt | nt | nt
COCc1ccc(CN2CCC(C(=O)Nc3cccc(-c4cccc(Cl)c4)c3)CC2)o1 | ? | ? | -13.2% | ? | 13.1µM*
COc1ccc2c3c1O[C@H]1[C@@H](O)C=C[C@H]4C(C2)NCCC341 (stereo partly specified) | nt | nt | nt | 0.169µM* | -12.3%
OC[C@@H]1CN(CCN2CCOCC2)C[C@H](n2cnc3c(NCc4ccco4)ncnc32)O1 | 14.8% | nt | nt | nt | nt
CCC(C)n1c(SCC(=O)NC2CCCC2)nc2ccccc2c1=O (stereo unspecified) | -0.3% | -5.8% | nt | ? | 11.7µM*
COc1ccc(CCn2c3c(c(=O)[nH]c2=O)C(NC(=O)c2ccccc2)(C(F)(F)F)C(=O)N3)cc1OC (stereo unspecified) | nt | 9.4% | nt | nt | nt
COC(=O)C1=C(C)N(c2ccc(OC)cc2)C(C)=C(C(=O)OC)C1c1ccccc1 | -5.4% | 1.2% | -1.9% | ? | 1.31µM*
